This note sets out measurements from PubChem BioAssay AID1259313 (Sanford-Burnham Center for Chemical Genomics, 2017).

The structures appear in SMILES notation. Values joined by “and” are separate entries in the source; they are usually repeats but may differ in a detail not shown here. Equal entries are not always repeated. About 8,500 (2.5%) of roughly 340,000 compounds were called active. The sample holds actives, similar compounds and a random draw of the others, so the mix is not that of the screen. A number with no mark means an inactive call.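 How the source made its calls: active means melting temperature shift of at least 10% of the positive control shift, at one fixed dose; inactive means the rest.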

This assay deals with Glutamate receptor ionotropic, NMDA 3A (GRIN3A) ligand-binding domain. Nature of the assay: NR3A LBD thermal stabilization by compounds – biophysical, differential scanning fluorimetry, uHTS, primary screen (AID 1259313). Conditions: at 25 µM, stronger effect = higher value, 0% = protein alone, 100% = glycine-bound protein. (In general: DSF heats the sample and reads unfolding from a dye or from intrinsic fluorescence.)
Take `CCc1nc(Nc2ccc3nccnc3c2)c2oc3ccccc3c2n1`: the Tm shift relative to glycine control was -14.2%. With `COC(=O)[C@]1(Cc2ccccc2)N[C@H](CN(C)S(=O)(=O)c2ccc(OC(F)(F)F)cc2)[C@@H]2C(=O)N(Cc3ccccc3)C(=O)[C@@H]21` the figure was 18.1% (active); with `Nc1nonc1-n1nnc(C(=O)N/N=C/C2CCCCC2)c1-c1ccccc1`, 0.68%. Take `O=C(CNC(=O)c1ccco1)NNC(=O)c1ccc(Br)cc1`: the Tm shift relative to glycine control is 0.51%.

`Cc1ccc(C(=O)Nc2ccccc2-c2ccccc2)cc1S(=O)(=O)Nc1ccccc1`: the Tm shift relative to glycine control is 9.58%. For `CC(CNC(=O)Cn1cnc2c(OCc3ccccc3)ncnc21)c1ccccc1` (configuration not stated), the Tm shift relative to glycine control was 16.8% (active). In the case of `Cc1cccc(NC(=O)Nc2ccc3c(c2)OCO3)n1` it was -1.41%; in that of `O=C(NNC(=O)c1ccco1)Nc1ccccc1`, 1.84%; in that of `Cn1c(N)c(C(=O)COC(=O)c2ccc3ccccc3c2)c(=O)n(C)c1=O`, -3.76%. Take `COc1ccc(NS(=O)(=O)c2ccc(NC(=S)NC(=O)/C=C/c3ccc(C)cc3)cc2)nn1`: the Tm shift relative to glycine control is -7.2%. In the case of `O=C(COC(=O)C1CCN(S(=O)(=O)c2ccc3c(c2)OCCO3)CC1)Nc1ccccc1OC(F)F` it was 10.1% (active); in that of `COCC(C)NC(=O)c1ccc(-n2nc(C(F)(F)F)cc2-c2cccs2)cc1` (configuration not stated), -0.17%. With `Cc1ccc(/C=N/NC(=O)CN2CCN(Cc3ccccc3)CC2)s1` the figure was -1.47%; with `CSc1cccc(NC(=S)N(Cc2ccccc2)Cc2ccccn2)c1`, -4.28%; with `Nc1nc(SCC(=O)Nc2ccc(Cl)cc2C(F)(F)F)n[nH]1`, 0.67%. In the case of `COc1ccc(/C(C)=N\NC(=O)c2ccc(-c3ccccc3)cc2)c(F)c1` it was 19.6% (active); in that of `O=C(Cc1cccs1)N/N=C/c1ccc(OCc2ccccc2)cc1`, 2.17%; in that of `CCC1(C(=O)c2ccccc2)C(c2cccc([N+](=O)[O-])c2)C1(C(=O)OC)C(=O)OC` (configuration not stated), -4.39%.

As for `CCCCCc1nnc(NC(=O)c2ccc(=O)n(C)n2)s1`, the Tm shift relative to glycine control was -0.62%. With `CCn1nc(C)c(/C=N/NC(=O)Cc2ccc(Cl)cc2)c1C` the figure was 1.94%; with `O=S(=O)(c1ccc(F)cc1)N1CCN(C(=S)NC2CCCC2)CC1`, 1.46%. In the case of `O=C(O)CC/C(=N\NC(=O)c1ccc(F)cc1)c1ccc(Br)cc1` it was -1.55%. With `CCCCCCCCCCOC(=O)Cn1c(COc2cccc(OC)c2)[n+](C)c2ccccc21` the figure was 17.8% (active). Take `O=C(O)CC/C(=C\c1cc2c(cc1Br)OCO2)c1nc2ccccc2s1`: the Tm shift relative to glycine control is -1.28%.

Consider `CC(NC(=O)c1ccccc1)C(=O)OCC(=O)Nc1cccc(S(=O)(=O)N2CCCC2)c1` (configuration not stated), for which the Tm shift relative to glycine control was -1.26%. In the case of `Cc1ccc(NC(=O)Cn2cnc3c(OCc4ccccc4)ncnc32)cc1C` it was -1.41%; in that of `CCOC(=O)N1CCN(C(=O)c2cn(C)c3ccc(S(=O)(=O)N(CC)CC)cc3c2=O)CC1`, 0%; in that of `CCn1c(CSc2nc(C)cc(C)n2)nnc1SCC(N)=O`, 1.48%.

Take `CN(C)N=Nc1ccc2nc[nH]c2c1`: the Tm shift relative to glycine control was -1.21%. Turning to `Cc1ccc(NC(=O)COC(=O)CN2CCCCCC2=O)c(C)c1`, the Tm shift relative to glycine control was -0.17%.

On to `O=C(OCc1ccc(-c2ccccc2)cc1)c1cccc(O)c1`, for which the Tm shift relative to glycine control is 9.28%. With `CCCC(C(=O)OCCN(CC)CC)(c1ccccc1)c1ccccc1` the figure was -1.26%; with `CCCNC(=O)c1ccccc1NC(=O)CSCc1ccc(OC)cc1`, 12.7% (active); with `C/C(=N/NC(=O)CCc1ccccc1)c1ccco1`, 13.4% (active). In the case of `Cc1cc(Cl)nc(NC(=O)Nc2cccc(Cl)c2)n1` it was -1.44%.

Turning to `Cc1cc(NC(=O)c2ccco2)c(=O)n(Cc2c(F)cccc2Cl)c1`, the Tm shift relative to glycine control is -1.84%.

As to `CC(C)CCNC(=O)C(C)N(C(=O)Cn1nnc(-c2ccc(F)cc2)n1)C1CCCC1` (configuration not stated), the Tm shift relative to glycine control was 22.9% (active).

With `CN(C)C=NC(=O)c1cccn1-c1ncc(C(F)(F)F)cc1Cl`, the Tm shift relative to glycine control was -1.59%. In the case of `COc1ccc(/C=C(\C#N)c2c[nH]c3ccccc23)cc1` it was 35.2% (active). In the case of `O=C(O)c1ccc([N+](=O)[O-])cc1Sc1ccsc1` it was 1.67%; in that of `CC(C)=CCc1ccc(O)c(=O)cc1C(C)C`, -5.18%; in that of `O=C(CSc1ccccn1)Nc1nc2c(ccc3ccccc32)s1`, -2.83%. Consider `COCC(=O)Nc1ccc(Br)cc1`, for which the Tm shift relative to glycine control is -2.19%.

In the case of `COCCN(CCOC)S(=O)(=O)c1ccc(/C(O)=C(\C#N)c2nc3ccccc3[nH]2)cc1`, the Tm shift relative to glycine control is 0.08%.

Turning to `COc1cc(Br)c(-c2sc(Nc3ccccc3)n[n+]2-c2ccccc2)cc1OC`, the Tm shift relative to glycine control is -12%. In the case of `Cc1cc(C)c(NC(=O)CN2C(=O)NC(Cc3ccccc3)C2=O)c(C)c1` (configuration not stated) it was 0.16%. With `Cc1ccc(-c2nnc(-c3ccc(NC(=O)c4cccs4)cc3)o2)cc1` the figure was 22.2% (active); with `CCc1ccccc1NC(=O)c1cc(-c2ccc3c(c2)OCO3)on1`, 0.47%. With `CCn1c(SC)nc(O)c(C(c2ccc(OC)c(O)c2)c2c(O)nc(SC)n(CC)c2=O)c1=O` the figure was -1.71%. With `Cc1c(C(=O)Nc2cccc(Cl)c2)cn2c(nc3ccccc32)c1C#N`, the Tm shift relative to glycine control was 24.6% (active). With `O=C(CC(NS(=O)(=O)c1ccc(Cl)cc1)c1ccco1)NC1CCCC1` (configuration not stated) the figure was -0.32%; with `O=C(CCS(=O)(=O)c1ccc(Br)cc1)NCCc1ccc(Cl)cc1`, 0.18%. In the case of `CCOCCCNC(=O)C(=O)NCCCOCC` it was -0.68%. In the case of `CCC(C(=O)OCC(=O)Nc1ccccc1-c1ccccc1)c1ccccc1` (configuration not stated) it was -2.7%. With `COc1cccc(NC(=O)CN(C)C(=O)/C=C/c2cc(OC)ccc2OC)c1`, the Tm shift relative to glycine control was -3.12%. `O=C(CCn1nnc2ccccc21)OCC(=O)c1ccc([N+](=O)[O-])cc1`: the Tm shift relative to glycine control is -0.44%. As to `CCC(C)(C)n1nnnc1CN1CCN(c2nc3ccc(C)cc3cc2C#N)CC1`, the Tm shift relative to glycine control is 0.62%. In the case of `Cc1cc(O)cc(O)c1C(=O)Cc1cnn(-c2ccccc2)c1` it was 13.1% (active).

For `CCOC(=O)C1=C(CN2CCCCCC2)NC(=O)NC1c1cccc([N+](=O)[O-])c1` (configuration not stated), the Tm shift relative to glycine control is 0.15%. With `CCn1cc(NC(=O)Nc2ccc(OC)c(OC)c2)c(C(N)=O)n1` the figure was -1.66%; with `O=C(NNc1ccccc1Cl)C(O)(c1cccc(C(F)(F)F)c1)c1cccc(C(F)(F)F)c1`, 27.5% (active). In the case of `Oc1[nH]c2ccc(Br)cc2c1N=Nc1nn[nH]n1` it was 4.42%; in that of `Cc1cccc(-n2c(C)cc(/C=N\NC(=O)c3cccs3)c2C)c1`, 11.5% (active). In the case of `S=c1[nH]nc(-c2cccs2)n1/N=C/c1cn(-c2ccccc2)nc1-c1ccc(Cl)cc1`, the Tm shift relative to glycine control is 15.2% (active). `COc1ccc(C2=Nn3c(nnc3-c3ccccc3OC)SC2)cc1OC1CCCC1`: the Tm shift relative to glycine control was -1.54%. With `Cc1ccc(COc2ccc(C(=O)NN)cc2)cc1` the figure was -4.77%; with `O=C(Nc1ccc2c(c1)CCC2)c1cccc(S(=O)(=O)N2CCN(c3ccc(F)cc3)CC2)c1`, 2.49%; with `CCCCCN(C(=O)CCC(=O)OCC(=O)NC1CCC(C)CC1)c1c(N)n(CCCC)c(=O)[nH]c1=O` (configuration not stated), -0.6%. With `COc1ccc(NC(=O)c2ccccc2CC[N+](=O)[O-])cc1` the figure was 1.34%; with `COc1ccc(NS(=O)(=O)c2ccc3oc(SCC(N)=O)nc3c2)cc1`, -0.47%; with `CCC(=C/c1sc2ccc3ccccc3c2[n+]1C)/C=C1\Sc2ccc3ccccc3c2N1C`, 3.14%. With `CCOC(=O)c1nc(N)sc1C(=O)OCC` the figure was 17.7% (active); with `Cc1ccc(S(=O)(=O)N(CC(=O)Nc2cccc([N+](=O)[O-])c2)Cc2ccc(Cl)cc2)cc1`, 3.38%; with `Cc1cc2c(cc1C)[n+](C)cn2CC(O)COCC1CC=CCC1` (configuration not stated), 11.6% (active).

For `Cc1ccc(-n2ncc3c(=O)[nH]cnc32)c(C)c1`, the Tm shift relative to glycine control was -2.15%. For the compound `O=C(COC(=O)c1ccco1)Nc1ccc(Cl)cn1`, the Tm shift relative to glycine control was -4.19%. In the case of `Cc1cc(C)nc(-n2nc(C)cc2NC(=O)c2ccc(F)cc2F)n1` it was -2.66%.

As to `C#CCNC(=O)C1=C[C@@H](c2ccccc2)[C@H](CCCO)[C@@H](OCC)O1`, the Tm shift relative to glycine control is -1.23%. With `CCCCOC(=O)Cn1c(=O)n(CC(=O)OCCCC)c2cc(C)ccc21` the figure was 10.7% (active). With `Cc1ccoc1C(=O)Nc1cccc(Oc2ccccc2)c1` the figure was -3.01%; with `CCOC(=O)c1c(-c2ccccc2)oc2ccc(OCC(=O)NN)cc12`, 0.51%; with `O=C(NCC(O)c1ccc([N+](=O)[O-])cc1)C1CCCCC1` (configuration not stated), -0.64%.

Turning to `O=C(CN1CCN(S(=O)(=O)c2ccc(Br)cc2)CC1)Nc1ccccc1C(=O)c1ccccc1`, the Tm shift relative to glycine control is -0.96%. With `Cc1nn(C)c(Cl)c1CN1CCC(Oc2ccc(C(=O)N3CCCC3)cc2)CC1` the figure was 12.6% (active); with `C=CCn1c(P(C)(=O)O)nc2ccccc21`, -0.35% and 1.55%. Consider `CCCCn1c(SCc2ncc(-c3ccccc3)o2)nc2cc(S(N)(=O)=O)ccc21`, for which the Tm shift relative to glycine control was -10.6%. With `Cc1ccc2cccc(OCCCOc3ccccc3CO)c2n1` the figure was -1.42%; with `CN(C)CCCn1c(SCc2ccc(Cl)cc2)nnc1-c1ccncc1`, -5.52%; with `Cc1ccc(N2CC(C(=O)NCCS(=O)(=O)N3CCN(c4ccccc4)CC3)CC2=O)cc1` (configuration not stated), 0.09%. For `O=C(CSCc1ccc([N+](=O)[O-])cc1)NCCSCc1ccccc1`, the Tm shift relative to glycine control is 1.53%. With `O=C(N/N=C/c1ccc([N+](=O)[O-])o1)c1cn(-c2ccccc2)nc1-c1ccc(F)cc1` the figure was 57.3% (active); with `CC(CO)N1CCS(=O)(=O)CC1` (configuration not stated), 0.09%; with `O=C(c1cc2ccccc2o1)N1CCN(Cc2ccccc2)CC1`, 0.09%. In the case of `CCOC(=O)C1Nc2ccc(C(F)(F)F)cc2C2C=CCC12` (configuration not stated) it was 52.4% (active); in that of `COc1cc(/C=C2\Oc3ccc(C#Cc4ccc(O)cc4)cc3C2=O)cc(OC)c1`, 16.2% (active). With `Cc1cccc(OCCC(=O)Nc2cc(S(=O)(=O)N3CCCCC3)ccc2N2CCOCC2)c1` the figure was 6.71%.

As for `Cc1ccc(-n2c(Cc3cccs3)nnc2SCC(=O)OC(C)C)cc1`, the Tm shift relative to glycine control is -1.71%.
